Experimental data from PubChem BioAssay AID1159580 (chemical genetic matrix, 2015).
Values joined by “and” are separate entries in the source; they are usually repeats but may differ in a detail not shown here. Identical values can stand only once. Among all 5,500 compounds or so, about 2,000 (36%) were called active. About 18% were inconclusive and are not listed. Cut-off read from the data, not from the text of the source: active = normalized growth mostly below about 0.91 (no sharp cut-off); inconclusive = no clear call, values can overlap the other calls; inactive = mostly above about 0.92. Some of the results follow.

Experiment: chemical genetic growth profiling, strain panel (AID 1159580);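 note: tested at 20 µM; growth read once vehicle control cultures reached saturation at 30 °C; 1 = growth at the plate median or of vehicle wells; lower values mean less growth of the strain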
Details: S. cerevisiae deletion strains, growth OD

Q: Which normalized growth (locus YAL021C, strain ccr4, stronger effect = lower value) does the source give for `CC(=O)Nc1ccc(OC(=O)c2ccccc2O)cc1` here?
A: The normalized growth was 1 (inactive).

Q: What about the normalized growth (locus YAL026C, strain drs2, stronger effect = lower value) of the same compound?
A: Its normalized growth is 0.949 (inactive).

Q: What about the normalized growth (locus YAL030W, strain snc1, stronger effect = lower value) of the same compound?
A: Its normalized growth is 0.994 (inactive).

Q: What about the normalized growth (locus YBL061C, strain skt5, stronger effect = lower value) of the same compound?
A: The normalized growth was 0.972 (inactive).

Q: And the normalized growth (locus YBR009C, strain hhf1, stronger effect = lower value)?
A: The normalized growth was 0.862 (active).

Q: What about the normalized growth (locus YBR021W, strain FUR4, stronger effect = lower value) of the same compound?
A: Its normalized growth is 0.807 (active).

Q: What about the normalized growth (locus YBR023C, strain chs3, stronger effect = lower value) of the same compound?
A: Its normalized growth is 0.908 (active).

Q: What about the normalized growth (locus YBR171W, strain sec66, stronger effect = lower value) of the same compound?
A: Its normalized growth is 0.992 (inactive).

Q: What about the normalized growth (locus YBR229C, strain ROT2, stronger effect = lower value) of the same compound?
A: The normalized growth was 0.98 (inactive).

Q: What about the normalized growth (locus YBR231C, strain swc5, stronger effect = lower value) of the same compound?
A: The normalized growth was 0.992 (inactive).

Q: And the normalized growth (locus YBR279W, strain paf1, stronger effect = lower value)?
A: Its normalized growth is 0.939 (inactive).

Q: And the normalized growth (locus YCL011C, strain gbp2, stronger effect = lower value)?
A: Its normalized growth is 0.87 (active).

Q: What about the normalized growth (locus YCL016C, strain dcc1, stronger effect = lower value) of the same compound?
A: The normalized growth was 0.91 (active).

Q: What about the normalized growth (locus YCL029C, strain bik1, stronger effect = lower value) of the same compound?
A: The normalized growth was 0.954 (inactive).

Q: And the normalized growth (locus YCL061C, strain MRC1, stronger effect = lower value)?
A: Its normalized growth is 0.917 (active).

Q: And the normalized growth (locus YCL069W, strain vba3, stronger effect = lower value)?
A: The normalized growth was 0.908 (active).

Q: And the normalized growth (locus YCR088W, strain abp1, stronger effect = lower value)?
A: Its normalized growth is 0.929 (inactive).

Q: What about the normalized growth (locus YDL005C, strain med2, stronger effect = lower value) of the same compound?
A: Its normalized growth is 0.996 (inactive).

Q: What about the normalized growth (locus YDL035C, strain GPR1, stronger effect = lower value) of the same compound?
A: Its normalized growth is 0.911 (inactive).

Q: What about the normalized growth (locus YDL040C, strain nat1, stronger effect = lower value) of the same compound?
A: Its normalized growth is 0.99 (inactive).

Q: What about the normalized growth (locus YDL074C, strain BRE1, stronger effect = lower value) of the same compound?
A: The normalized growth was 0.788 (inactive).

Q: And the normalized growth (locus YDL101C, strain DUN1, stronger effect = lower value)?
A: Its normalized growth is 0.947 (inactive).

Q: What about the normalized growth (locus YDL134C, strain PPH21, stronger effect = lower value) of the same compound?
A: The normalized growth was 0.878 (active).

Q: And the normalized growth (locus YDL185W, strain tfp1, stronger effect = lower value)?
A: The normalized growth was 0.954 (inactive).

Q: What about the normalized growth (locus YDL192W, strain arf1, stronger effect = lower value) of the same compound?
A: Its normalized growth is 0.967 (inactive).

Q: And the normalized growth (locus YDR001C, strain nth1, stronger effect = lower value)?
A: Its normalized growth is 0.959 (inactive).

Q: What about the normalized growth (locus YDR069C, strain doa4, stronger effect = lower value) of the same compound?
A: Its normalized growth is 0.999 (inactive).

Q: And the normalized growth (locus YDR101C, strain arx1, stronger effect = lower value)?
A: Its normalized growth is 0.937 (inactive).

Q: What about the normalized growth (locus YDR137W, strain rgp1, stronger effect = lower value) of the same compound?
A: The normalized growth was 0.958 (inactive).

Q: What about the normalized growth (locus YDR159W, strain sac3, stronger effect = lower value) of the same compound?
A: The normalized growth was 0.842 (active).

Q: What about the normalized growth (locus YDR162C, strain NBP2, stronger effect = lower value) of the same compound?
A: Its normalized growth is 0.943 (inactive).

Q: What about the normalized growth (locus YDR195W, strain ref2) of the same compound?
A: Its normalized growth is 1.15 [resistant] (active).

Q: And the normalized growth (locus YDR297W, strain sur2, stronger effect = lower value)?
A: The normalized growth was 0.977 (inactive).

Q: What about the normalized growth (locus YDR318W, strain mcm21, stronger effect = lower value) of the same compound?
A: Its normalized growth is 0.93 (inactive).

Q: What about the normalized growth (locus YDR334W, strain swr1, stronger effect = lower value) of the same compound?
A: The normalized growth was 0.962 (inactive).

Q: What about the normalized growth (locus YDR335W, strain msn5, stronger effect = lower value) of the same compound?
A: The normalized growth was 0.977 (inactive).

Q: And the normalized growth (locus YDR388W, stronger effect = lower value)?
A: Its normalized growth is 0.944 (inactive).

Q: What about the normalized growth (locus YDR392W, strain spt3, stronger effect = lower value) of the same compound?
A: The normalized growth was 0.712 (active).

Q: What about the normalized growth (locus YDR502C, strain sam2, stronger effect = lower value) of the same compound?
A: Its normalized growth is 0.913 (active).

Q: What about the normalized growth (locus YEL003W, strain gim4, stronger effect = lower value) of the same compound?
A: The normalized growth was 0.978 (inactive).

Q: What about the normalized growth (locus YEL037C, strain rad23, stronger effect = lower value) of the same compound?
A: The normalized growth was 0.968 (inactive).

Q: What about the normalized growth (locus YEL061C, strain CIN8 (second series), stronger effect = lower value) of the same compound?
A: Its normalized growth is 0.971 (inactive).

Q: What about the normalized growth (locus YEL061C, strain CIN8, stronger effect = lower value) of the same compound?
A: Its normalized growth is 0.98 (inactive).

Q: And the normalized growth (locus YER015W, strain faa2, stronger effect = lower value)?
A: The normalized growth was 0.934 (inactive).

Q: What about the normalized growth (locus YER016W, strain bim1, stronger effect = lower value) of the same compound?
A: Its normalized growth is 0.933 (inactive).

Q: And the normalized growth (locus YER110C, stronger effect = lower value)?
A: Its normalized growth is 0.951 (inactive).

Q: And the normalized growth (locus YER111C, strain swi4, stronger effect = lower value)?
A: Its normalized growth is 0.991 (inactive).

Q: What about the normalized growth (locus YER155C, strain BEM2 (second series), stronger effect = lower value) of the same compound?
A: Its normalized growth is 0.765 (active).

Q: And the normalized growth (locus YER155C, strain BEM2, stronger effect = lower value)?
A: The normalized growth was 0.945 (inactive).

Q: And the normalized growth (locus YER167W, strain BCK2, stronger effect = lower value)?
A: The normalized growth was 0.873 (active).

Q: What about the normalized growth (locus YFR010W, strain ubp6, stronger effect = lower value) of the same compound?
A: The normalized growth was 0.944 (inactive).

Q: What about the normalized growth (locus YGL078C, strain dbp3, stronger effect = lower value) of the same compound?
A: The normalized growth was 0.97 (inactive).

Q: What about the normalized growth (locus YGL086W, strain mad1, stronger effect = lower value) of the same compound?
A: Its normalized growth is 0.935 (inactive).

Q: And the normalized growth (locus YGL167C, strain pmr1, stronger effect = lower value)?
A: Its normalized growth is 1.01 (inactive).

Q: What about the normalized growth (locus YGL173C, strain kem1, stronger effect = lower value) of the same compound?
A: Its normalized growth is 0.959 (inactive).

Q: What about the normalized growth (locus YGL227W, strain vid30, stronger effect = lower value) of the same compound?
A: The normalized growth was 0.959 (inactive).

Q: What about the normalized growth (locus YGL240W, strain doc1, stronger effect = lower value) of the same compound?
A: Its normalized growth is 0.882 (active).

Q: What about the normalized growth (locus YGL248W, strain PDE1, stronger effect = lower value) of the same compound?
A: Its normalized growth is 0.904 (inactive).

Q: And the normalized growth (locus YGL253W, strain hxk2, stronger effect = lower value)?
A: The normalized growth was 0.879 (active).

Q: What about the normalized growth (locus YGR078C, strain PAC10, stronger effect = lower value) of the same compound?
A: The normalized growth was 0.848 (active).

Q: And the normalized growth (locus YGR135W, strain pre9, stronger effect = lower value)?
A: The normalized growth was 0.847 (active).

Q: And the normalized growth (locus YGR252W, strain gcn5, stronger effect = lower value)?
A: The normalized growth was 0.608 (active).

Q: What about the normalized growth (locus YHR013C, strain ard1, stronger effect = lower value) of the same compound?
A: The normalized growth was 0.915 (inactive).

Q: And the normalized growth (locus YHR027C, strain rpn1, stronger effect = lower value)?
A: The normalized growth was 0.945 (inactive).

Q: And the normalized growth (locus YHR030C, strain SLT2, stronger effect = lower value)?
A: The normalized growth was 0.968 (inactive) and 0.921 (inactive).

Q: What about the normalized growth (locus YHR079C, strain IRE1 (second series), stronger effect = lower value) of the same compound?
A: The normalized growth was 0.927 (inactive).

Q: What about the normalized growth (locus YHR079C, strain IRE1, stronger effect = lower value) of the same compound?
A: The normalized growth was 0.904 (inactive).

Q: What about the normalized growth (locus YHR094C, strain hxt1, stronger effect = lower value) of the same compound?
A: The normalized growth was 0.954 (inactive).

Q: What about the normalized growth (locus YHR129C, strain ARP1, stronger effect = lower value) of the same compound?
A: Its normalized growth is 0.948 (inactive).

Q: What about the normalized growth (locus YHR142W, strain chs7, stronger effect = lower value) of the same compound?
A: Its normalized growth is 0.803 (active).

Q: What about the normalized growth (locus YHR200W, strain rpn10, stronger effect = lower value) of the same compound?
A: The normalized growth was 0.934 (inactive).

Q: What about the normalized growth (locus YIL066C, strain RNR3, stronger effect = lower value) of the same compound?
A: Its normalized growth is 0.89 (inactive).

Q: And the normalized growth (locus YIL073C, strain SPO22, stronger effect = lower value)?
A: Its normalized growth is 0.854 (inactive).

Q: And the normalized growth (locus YIL125W, strain kgd1, stronger effect = lower value)?
A: Its normalized growth is 0.95 (inactive).

Q: What about the normalized growth (locus YIR030C, strain dcg1, stronger effect = lower value) of the same compound?
A: Its normalized growth is 0.933 (inactive).

Q: What about the normalized growth (locus YJL092W, strain hpr5, stronger effect = lower value) of the same compound?
A: The normalized growth was 0.946 (inactive).

Q: What about the normalized growth (locus YJL095W, strain BCK1 (second series), stronger effect = lower value) of the same compound?
A: Its normalized growth is 0.96 (inactive).

Q: And the normalized growth (locus YJL095W, strain BCK1, stronger effect = lower value)?
A: Its normalized growth is 0.738 (active) and 0.924 (inactive).

Q: What about the normalized growth (locus YJL115W, strain asf1, stronger effect = lower value) of the same compound?
A: The normalized growth was 0.989 (inactive).

Q: What about the normalized growth (locus YJL129C, strain trk1, stronger effect = lower value) of the same compound?
A: Its normalized growth is 0.974 (inactive).

Q: What about the normalized growth (locus YJL134W, strain LCB3, stronger effect = lower value) of the same compound?
A: The normalized growth was 0.985 (inactive).

Q: And the normalized growth (locus YJL154C, strain vps35, stronger effect = lower value)?
A: The normalized growth was 0.985 (inactive).

Q: What about the normalized growth (locus YJL164C, strain tpk1, stronger effect = lower value) of the same compound?
A: Its normalized growth is 0.897 (active).

Q: And the normalized growth (locus YJL166W, strain qcr8, stronger effect = lower value)?
A: Its normalized growth is 0.952 (inactive).

Q: What about the normalized growth (locus YJL168C, strain set2, stronger effect = lower value) of the same compound?
A: Its normalized growth is 0.958 (inactive).

Q: What about the normalized growth (locus YJL187C, strain SWE1 (second series), stronger effect = lower value) of the same compound?
A: The normalized growth was 0.93 (inactive).

Q: What about the normalized growth (locus YJL187C, strain SWE1, stronger effect = lower value) of the same compound?
A: Its normalized growth is 0.985 (inactive).

Q: And the normalized growth (locus YJR043C, strain POL32, stronger effect = lower value)?
A: The normalized growth was 0.754 (active).
